From PubChem BioAssay
Active and inactive are the calls of the source. Unless noted, the rule behind the calls is not given here.

Legend:
[1] = anti-His antibody binders, primary screen, artefact control for SMM control protein annotation, biochemical, small-molecule microarray, 635 nm fluorescence (AID 1128); details: anti-His Alexa647 antibody binding, higher = more signal;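 note: score merges feature fluorescence with signal-to-noise for each printed compound spot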
[2] = tested on: Human papillomavirus type 1a E7 protein (residues 1-88); assay: HPV1a E7 small-molecule binders, primary screen, biochemical, small-molecule microarray, residues 1-88, 635 nm (AID 1129); details: small-molecule microarray binding, fluorescence 635 nm; higher = more signal
[3] = molecular target: Focal adhesion kinase 1 (Homo sapiens) (UniProt Q05397); assay: small-molecule microarray binders of FAK, primary screen, biochemical, 635/667 nm fluorescence, BSA, DTT (AID 1130); details: PTK2 binding, 635 nm fluorescence, higher = more signal;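 note: composite of spot emission at 667 nm and signal to noise over triplicate slides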
Chain of Focal adhesion kinase 1 (Homo sapiens) (Q05397 whole entry, looked up): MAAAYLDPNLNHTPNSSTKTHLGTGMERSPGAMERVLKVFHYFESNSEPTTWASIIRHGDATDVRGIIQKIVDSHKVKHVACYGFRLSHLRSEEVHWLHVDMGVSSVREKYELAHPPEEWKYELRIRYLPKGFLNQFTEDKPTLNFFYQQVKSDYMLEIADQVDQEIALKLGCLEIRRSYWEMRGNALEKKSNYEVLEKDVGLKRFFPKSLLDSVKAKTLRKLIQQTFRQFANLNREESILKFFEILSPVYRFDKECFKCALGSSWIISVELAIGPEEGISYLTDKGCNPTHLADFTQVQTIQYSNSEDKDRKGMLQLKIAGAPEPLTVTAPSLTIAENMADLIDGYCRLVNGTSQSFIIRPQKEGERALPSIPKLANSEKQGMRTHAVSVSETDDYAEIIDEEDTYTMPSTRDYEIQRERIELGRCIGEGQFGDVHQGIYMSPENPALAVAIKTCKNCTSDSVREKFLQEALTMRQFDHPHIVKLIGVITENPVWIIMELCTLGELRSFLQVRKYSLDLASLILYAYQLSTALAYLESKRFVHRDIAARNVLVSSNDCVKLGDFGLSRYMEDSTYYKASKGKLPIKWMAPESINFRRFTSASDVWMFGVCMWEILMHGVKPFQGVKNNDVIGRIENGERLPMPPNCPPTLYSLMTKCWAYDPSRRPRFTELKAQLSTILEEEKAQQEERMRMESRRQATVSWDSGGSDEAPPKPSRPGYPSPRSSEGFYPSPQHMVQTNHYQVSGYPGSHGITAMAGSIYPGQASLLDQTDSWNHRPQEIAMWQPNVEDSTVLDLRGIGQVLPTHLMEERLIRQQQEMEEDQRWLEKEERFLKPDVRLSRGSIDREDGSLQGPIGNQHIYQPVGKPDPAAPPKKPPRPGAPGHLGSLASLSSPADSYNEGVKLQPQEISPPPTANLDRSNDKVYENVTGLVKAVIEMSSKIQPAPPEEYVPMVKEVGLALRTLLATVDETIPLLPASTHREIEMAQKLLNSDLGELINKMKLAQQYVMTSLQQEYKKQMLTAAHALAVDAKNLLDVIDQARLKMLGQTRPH

[4] = tested on: Fibrinogen (Alexa647-labelled); assay: fibrinogen binders on compound microarrays, profiling panel, artefact control for SMM control-protein annotation, biochemical, small-molecule microarray, 635/667 nm fluorescence (AID 1131); details: fibrinogen-A647 binding fluorescence, higher = more signal;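 note: z-score merges 667 nm fluorescence with per-spot signal-to-noise over triplicate slides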
[5] = molecular target: Follistatin (Homo sapiens) (UniProt P19883); assay: follistatin binders on small-molecule microarrays, primary screen, biochemical, small-molecule microarray, 635/667 nm fluorescence (AID 1132); details: FST binding, 635 nm fluorescence, higher = more signal
Chain of Follistatin (Homo sapiens) (P19883 whole entry, looked up): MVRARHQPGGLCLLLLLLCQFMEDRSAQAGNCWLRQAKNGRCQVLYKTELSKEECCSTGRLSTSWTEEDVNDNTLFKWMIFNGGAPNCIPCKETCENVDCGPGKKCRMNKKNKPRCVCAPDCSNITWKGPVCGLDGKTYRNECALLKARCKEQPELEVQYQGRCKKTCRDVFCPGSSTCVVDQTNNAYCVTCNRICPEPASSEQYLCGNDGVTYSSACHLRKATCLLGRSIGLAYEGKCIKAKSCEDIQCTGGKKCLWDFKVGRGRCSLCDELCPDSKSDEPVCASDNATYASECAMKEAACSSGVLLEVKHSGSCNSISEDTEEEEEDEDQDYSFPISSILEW

[6] = molecular target: Fibroblast growth factor 2 (Homo sapiens) (UniProt P09038); assay: FGF2 binders on small-molecule microarrays, primary screen, biochemical, small-molecule microarray, 635/667 nm fluorescence (AID 1133); details: small-molecule microarray binding, FGF2, fluorescence 635/667; higher = more signal
Chain of Fibroblast growth factor 2 (Homo sapiens) (P09038 whole entry, looked up): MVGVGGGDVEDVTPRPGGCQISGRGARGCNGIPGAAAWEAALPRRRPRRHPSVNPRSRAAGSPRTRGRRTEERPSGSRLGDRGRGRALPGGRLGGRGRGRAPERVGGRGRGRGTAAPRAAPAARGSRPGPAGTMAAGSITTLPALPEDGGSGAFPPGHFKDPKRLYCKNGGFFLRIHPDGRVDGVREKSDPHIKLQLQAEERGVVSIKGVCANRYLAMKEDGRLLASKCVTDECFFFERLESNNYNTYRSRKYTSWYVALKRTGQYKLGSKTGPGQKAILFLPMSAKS

[7] = mitochondrial membrane potential change in A549 cells, profiling panel, cell-based, JC-1 fluorescence, basal, 24 h, 100 nL (AID 1138); details: higher = more signal;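 note: A549 lung adenocarcinoma cells under basal conditions with no added stimulus; test concentration not given here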
Lefty1 = Lefty1 binders on small-molecule microarrays, primary screen, biochemical, small-molecule microarray, 635/667 nm fluorescence (AID 1139); details: small-molecule microarray binding, fluorescence 635/667; higher = more signal
[8] = tested on: wheat germ agglutinin (Triticum aestivum), Alexa647-labelled; assay: wheat germ agglutinin binders on compound microarrays, profiling panel, artefact control for SMM control-protein annotation, biochemical, small-molecule microarray, 635/667 nm fluorescence (AID 1140); details: WGA-A647 binding, 635 nm fluorescence, higher = more signal;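 note: score merges 667 nm feature emission with signal to noise over triplicate slides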
[9] = molecular target: Luciferin 4-monooxygenase (Photinus pyralis) (UniProt P08659); assay: firefly luciferase enzyme inhibitors, primary screen, biochemical, luminescence, purified enzyme, 2006 set (AID 1141); details: SteadyGlo luminescence, 30 min, higher = more signal, called active from +8 up or from −8 down;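 note: cell-free assay with purified firefly luciferase at 100 ng per well in PBS; test concentration not given here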
Chain of Luciferin 4-monooxygenase (Photinus pyralis) (P08659 whole entry, looked up): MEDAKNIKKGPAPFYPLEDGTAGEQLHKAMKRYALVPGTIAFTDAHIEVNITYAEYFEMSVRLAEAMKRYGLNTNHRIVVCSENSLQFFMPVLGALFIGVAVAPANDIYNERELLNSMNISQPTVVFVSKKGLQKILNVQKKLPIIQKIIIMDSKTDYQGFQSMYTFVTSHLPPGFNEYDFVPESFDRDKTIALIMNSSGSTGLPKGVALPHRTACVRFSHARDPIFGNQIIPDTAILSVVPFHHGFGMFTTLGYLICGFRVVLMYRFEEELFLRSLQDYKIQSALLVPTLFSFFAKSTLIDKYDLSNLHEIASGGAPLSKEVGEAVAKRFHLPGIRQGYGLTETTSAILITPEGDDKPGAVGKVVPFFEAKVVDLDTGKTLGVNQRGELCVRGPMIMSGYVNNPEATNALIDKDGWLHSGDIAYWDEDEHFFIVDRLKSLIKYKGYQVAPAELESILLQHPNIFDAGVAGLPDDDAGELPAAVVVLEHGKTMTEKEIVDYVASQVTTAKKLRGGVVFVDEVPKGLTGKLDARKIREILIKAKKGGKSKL

[10] = tested on: Wnt5a (protein binding on small-molecule microarray); assay: Wnt5a binders on small-molecule microarray, primary screen, biophysical, 635/667 nm fluorescence (AID 1142); details: 635 nm fluorescence, higher = more signal;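 note: fluorescence read at 667 nm with signal to noise per printed feature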
[11] = cell viability in Huh7 cells, primary screen, cytotoxicity control for HCV replication inhibitor project, CellTiter-Glo luminescence, basal, 48 h (AID 1143); details: Huh7 HCV replicon, higher = more signal, called active from +8 up or from −8 down;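 note: Huh7 hepatoma cells carrying a hepatitis C replication reporter with no stimulus; test concentration not given here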
[12] = P. aeruginosa biofilm formation inhibitors, primary screen, PAO1 strain, BacTiter-Glo luminescence, LB-PBS (AID 1144); details: 12 h, higher = more signal
[13] = CREB reporter modulators without forskolin, primary screen, cell-based, PC12, CRE-LacZ reporter, unstimulated (AID 1145); details: no forskolin, luminescence, 4.5 h, higher = more signal, called active from +8 up or from −8 down
[14] = CREB reporter modulators under forskolin, primary screen, cell-based, PC12, CRE-LacZ reporter, forskolin-stimulated (AID 1146); details: luminescence, 4.5 h, higher = more signal, called active from +8 up or from −8 down;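 note: PC12 cells with 6xCRE LacZ reporter stimulated by forskolin 10 µM; beta-galactosidase reporter signal reflecting CREB driven transcription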
[15] = molecular target: Streptavidin (Streptomyces avidinii) (UniProt P22629); assay: streptavidin binders on small-molecule microarray, primary screen, artefact control for SMM compound annotation, biophysical, 635/667 nm fluorescence (AID 1147); details: streptavidin binding, higher = more signal;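 note: signal reflects streptavidin binding to arrayed compounds as a control protein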
Chain of Streptavidin (Streptomyces avidinii) (P22629 whole entry, looked up): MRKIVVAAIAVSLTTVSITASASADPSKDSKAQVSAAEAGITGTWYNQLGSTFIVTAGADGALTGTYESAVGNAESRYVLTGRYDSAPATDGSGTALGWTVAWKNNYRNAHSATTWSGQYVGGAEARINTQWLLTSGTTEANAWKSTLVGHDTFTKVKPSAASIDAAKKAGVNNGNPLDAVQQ

[16] = small-molecule binders of probe aInhba, primary screen, biochemical, small-molecule microarray, 635/667 nm fluorescence (AID 1148); details: higher = more signal;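 note: score merges 667nm spot fluorescence with signal-to-noise for antibody binding to printed compounds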
Torsin-1A (Homo sapiens) [17] = molecular target: Torsin-1A (Homo sapiens) (UniProt O14656); assay: torsin A binders from cell lysate, primary screen, small-molecule microarray, wild-type, 635/667 nm (AID 1149); details: COS7 hTOR1A-WT lysate, 635 nm fluorescence, higher = more signal
Chain of Torsin-1A (Homo sapiens) (O14656 whole entry, looked up): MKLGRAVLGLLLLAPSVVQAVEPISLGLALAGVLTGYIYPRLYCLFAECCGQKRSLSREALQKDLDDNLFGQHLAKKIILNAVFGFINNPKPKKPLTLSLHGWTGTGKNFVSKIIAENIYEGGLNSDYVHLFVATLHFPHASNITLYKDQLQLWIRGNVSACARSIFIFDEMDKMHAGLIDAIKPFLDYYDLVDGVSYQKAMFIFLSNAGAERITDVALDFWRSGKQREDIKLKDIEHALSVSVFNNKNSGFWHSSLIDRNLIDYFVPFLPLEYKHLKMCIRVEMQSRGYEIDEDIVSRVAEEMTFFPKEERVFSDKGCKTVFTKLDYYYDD

Torsin-1A (Homo sapiens) [18] = molecular target: Torsin-1A (Homo sapiens) (UniProt O14656); assay: small-molecule binders of mutant TOR1A in lysate, primary screen, cell lysate, small-molecule microarray, COS7 lysate, 635/667 nm fluorescence (AID 1150); details: COS7 hTOR1A mutant lysate, 635 nm fluorescence, higher = more signal;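 note: score pools 667 nm emission and signal to noise measuring lysate protein binding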
[19] = tested on: Sonic hedgehog protein (Shh); assay: small-molecule binders of Shh protein, primary screen, biochemical, small-molecule microarray, 635/667 nm fluorescence (AID 1151); details: small-molecule microarray binding, 635 nm fluorescence; higher = more signal;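 note: Shh protein binding to compounds spotted on small-molecule microarray slides; score combines spot fluorescence intensity with signal-to-noise across triplicate slides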

Structure (SMILES) | composite z-score [1] | composite z-score [2] | composite z-score [3] | composite z-score [4] | composite z-score [5] | composite z-score [6] | z-score [7] | composite z-score (Lefty1) | composite z-score [8] | z-score [9] | composite z-score [10] | z-score [11] | z-score [12] | z-score [13] | z-score [14] | composite z-score [15] | composite z-score [16] | composite z-score (Torsin-1A (Homo sapiens) [17]) | composite z-score (Torsin-1A (Homo sapiens) [18]) | composite z-score [19]
COCCCNC(=O)[C@@]1(Cc2ccccc2CN=[N+]=[N-])N=C(c2ccc(OCCCO)cc2)O[C@H]1c1ccccc1 | 1.75 | 1.23 | 0.895 | 0.991 | 1.25 | 0.14 | -0.0671 | 0.365 | 0.73 | 0.094 (inactive) | 0.919 | -4.74 (inactive) | -0.688 (inactive) | 0.391 (inactive) | 0.145 (inactive) | 0.284 | 0.0872 | 0.821 | 1.26 | -0.715
O=C1N(Cc2ccccc2)c2ccccc2[C@@H]2OC(c3ccc(OCCCO)cc3)=N[C@]12Cc1ccccc1 | 0.205 | 1.24 | 0.623 | 0.787 | 1.12 | 1.12 | -1.31 | 0.183 | 0.849 | -3.86 (inactive) | -0.0069 | -4.55 (inactive) | -0.236 (inactive) | 1.37 (inactive) | -1.64 (inactive) | 0.89 | -0.0332 | 0.378 | 0.534 | 0.809
O=c1n(-c2ccccc2)c(=O)n2n1CC(COc1ccccc1)=C([C@H](O)CCc1ccccc1)[C@@H]2CO | 0.308 | 0.0864 | -0.18 | 0.783 | 0.415 | 1.14 | 0.77 | 0.635 | 0.576 | -1.35 (inactive) | -0.0748 | -2.16 (inactive) | -0.496 (inactive) | 1.49 (inactive) | -0.373 (inactive) | -0.275 | -0.0618 | 0.8 | -0.119 | 0.426
CC1CC/C=C\[C@H]2OC34C=CCN(c5ccc(Cl)cc5)C(=O)[C@H]3N(CCCCCO)C(=O)[C@]4(C)C2C(=O)O1 (stereo not given in full) | -0.463 | -0.978 | -0.857 | -1.65 | -1.58 | -1.04 | 0.681 | -0.778 | -0.141 | -0.535 (inactive) | -0.793 | 0.504 (inactive) | 0.454 (inactive) | 0.329 (inactive) | -0.75 (inactive) | -1.18 | -0.251 | -2.18 | -1.48 | -0.449
[N-]=[N+]=Nc1ccccc1C[C@]1(C(N)=O)N=C(c2ccc(OCCCO)cc2)O[C@H]1c1ccccc1N=[N+]=[N-] | 1.91 | 1.21 | -0.0221 | 0.941 | 0.228 | 0.132 | -0.777 | -0.24 | 0.448 | -4.76 (inactive) | 0.611 | -4.95 (inactive) | -0.783 (inactive) | 1.6 (inactive) | -1.25 (inactive) | 1.22 | 0.189 | 0.747 | 0.986 | -0.191
COC(=O)[C@@]1(Cc2ccccc2)[C@H]2c3cc(C(=O)N(C)C)n(CCc4ccc(O)c(OC)c4)c3C[C@H]2CN1C(=O)c1ccccc1 | 0.964 | 0.88 | 0.0098 | 0.814 | 0.168 | 0.273 | 0.153 | 0.0511 | 0.0048 | 0.554 (inactive) | 1.01 | 0.394 (inactive) | 0.333 (inactive) | 0.201 (inactive) | 0.334 (inactive) | 0.545 | 1.07 | 0.0405 | 0.212 | -0.0598
